Source: PubChem BioAssay (NCATS)
Records with an inconclusive call do not appear. A call without a number means that no potency is given here. Activity calls are given as the source filed them. Calls come from the whole dose curve; as a rule, active = well fitted curve in the direction sought with a large enough effect; inconclusive = small, poorly fitted or top-dose-only effect, or another doubt; inactive = no such curve, though single readings can be large; an effect the other way counts as inactive or inconclusive.

Target: Cytochrome P450 2C9 (Homo sapiens) (UniProt P11712)
Sequence (P11712 whole entry, looked up): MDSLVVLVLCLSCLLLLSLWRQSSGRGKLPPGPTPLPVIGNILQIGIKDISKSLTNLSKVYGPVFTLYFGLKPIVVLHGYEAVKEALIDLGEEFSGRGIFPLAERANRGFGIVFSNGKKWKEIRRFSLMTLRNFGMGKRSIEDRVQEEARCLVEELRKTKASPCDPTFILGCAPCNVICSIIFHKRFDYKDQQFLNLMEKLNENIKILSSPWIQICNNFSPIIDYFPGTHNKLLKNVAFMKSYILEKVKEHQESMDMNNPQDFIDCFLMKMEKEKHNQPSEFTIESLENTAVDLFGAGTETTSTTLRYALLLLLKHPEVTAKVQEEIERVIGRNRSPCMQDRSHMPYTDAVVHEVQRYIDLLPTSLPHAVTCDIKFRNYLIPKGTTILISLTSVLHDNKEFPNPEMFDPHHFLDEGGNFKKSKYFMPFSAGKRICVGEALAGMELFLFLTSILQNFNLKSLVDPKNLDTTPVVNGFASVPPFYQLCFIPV
Test: qHTS Assay for Inhibitors and Substrates of Cytochrome P450 2C9 (AID 883); note: nearly all actives have a fitted effect of over 60% in size; note: potency is the fitted concentration of half-maximal effect
Conditions: recombinant CYP2C9, luciferin-H luminescence, 60 min; series mostly up to 57.1 µM
In short: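 Human CYP2C9 (10nM) hydroxylated Luciferin-H (100uM, at its KM) to luciferin in 25mM KPO4. Compound was preincubated 10 min at 37C, then NADPH regeneration started a 60 min reaction at 37C. Luminescence was read after detection reagent, normalized to 57uM sulphaphenazole.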

SMILES	activity change, negative = inhibition	Potency
Cc1cnc(CNc2ncnc3ccc(-c4ccccc4CN(C)C)cc23)cn1	39% [at 2.29 µM] (inactive)	–
Cn1cccc1C(=O)N1CCC2(CCCN(Cc3ccncc3)C2)CC1	–	1.58 µM (active)
CN(C)c1ccc(-c2nc(N(C)C)c3ccccc3n2)cc1	118% [at 2.29 µM] (inactive)	–
O=C(c1cc(C(F)(F)F)cc(C(F)(F)F)c1)N1CCC2(CC1)CN(c1ccncc1)C2	–	3.98 µM (active)

Target: Cytochrome P450 3A4 (Homo sapiens) (UniProt P08684)
Sequence (P08684 whole entry, looked up): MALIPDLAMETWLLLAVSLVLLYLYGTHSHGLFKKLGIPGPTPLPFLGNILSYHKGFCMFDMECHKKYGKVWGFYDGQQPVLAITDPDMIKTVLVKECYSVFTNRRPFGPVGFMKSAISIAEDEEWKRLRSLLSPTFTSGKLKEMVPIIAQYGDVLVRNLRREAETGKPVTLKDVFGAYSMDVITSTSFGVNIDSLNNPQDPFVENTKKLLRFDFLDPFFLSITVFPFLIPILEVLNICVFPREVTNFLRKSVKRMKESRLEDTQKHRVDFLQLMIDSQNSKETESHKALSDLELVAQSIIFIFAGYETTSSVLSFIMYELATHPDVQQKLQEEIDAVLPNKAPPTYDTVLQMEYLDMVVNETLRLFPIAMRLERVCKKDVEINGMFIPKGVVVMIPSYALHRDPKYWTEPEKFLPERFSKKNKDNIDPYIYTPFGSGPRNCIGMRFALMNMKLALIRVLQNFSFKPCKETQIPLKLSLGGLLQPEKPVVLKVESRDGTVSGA
Test: qHTS Assay for Inhibitors and Substrates of Cytochrome P450 3A4 (AID 884); note: potency is the fitted concentration of half-maximal effect; nearly all actives have a fitted effect of over 50% in size
Conditions: recombinant CYP3A4, Luciferin-PPXE luminescence; series mostly up to 57.1 µM
In short: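 Luminescent readout of luciferin produced by CYP3A4 (20 nM) dealkylation of Luciferin-PPXE, 25 uM (its KM). NADPH-driven reaction ran 60 min at RT after 10 min compound preincubation; data scaled to 57 uM ketoconazole as 100% inhibition.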

SMILES	Potency
Cc1noc(C)c1-c1nc(N2CCOCC2)c2ccccc2n1	6.31 µM (active)
COc1ccc(Oc2ncc3nc(-c4ccc(F)cc4)c(=O)n(C)c3n2)cc1	3.98 µM (active)
Cc1cnc(CNc2nc(-c3ccc(N(C)C)cc3)nc3ccccc23)cn1	5.01 µM (active)
Cc1cccc(CNc2ncnc3ccc(-c4c(C)noc4C)cc23)c1	0.794 µM (active)

Target: Cytochrome P450 3A4 (Homo sapiens) (UniProt P08684)
Test: qHTS Assay for Activators of Cytochrome P450 3A4 (AID 885); note: nearly all actives have a fitted effect of over 65% in size
Conditions: recombinant CYP3A4, Luciferin-PPXE luminescence, 60 min; series mostly up to 57.1 µM
In short: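 CYP3A4 activity: Luciferin-PPXE O-dealkylation, 25uM substrate, 200mM KPO4, RT throughout. Read-out is luciferase luminescence; higher values reflect activation.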

SMILES	Potency
Cc1noc(C)c1-c1nc(N2CCOCC2)c2ccccc2n1	inactive
COc1ccc(Oc2ncc3nc(-c4ccc(F)cc4)c(=O)n(C)c3n2)cc1	inactive
O=C(c1ccncc1)N1CCC2(CCN(Cc3ccccc3)CC2)CC1	inactive
Cn1cccc1C(=O)N1CCC2(CCCN(Cc3ccncc3)C2)CC1	inactive
CS(=O)(=O)Nc1cccc(-c2nc(NCCN3CCOCC3)c3ccccc3n2)c1	inactive
CNc1ncnc2ccc(-c3cccc(NS(C)(=O)=O)c3)cc12	inactive
N#Cc1cccc(NC(=O)N2CC[C@@]3(CCCN(C(=O)c4ccco4)C3)C2)c1	inactive
CC(=O)NCCNc1nc(-c2ccc(N(C)C)cc2)nc2ccccc12	inactive
FC(F)(F)c1ccccc1-c1nccc(NCc2ccccc2)n1	inactive
Cc1cnc(CNc2nc(-c3ccc(N(C)C)cc3)nc3ccccc23)cn1	inactive
CN(C)c1ccc(-c2nc(N(C)C)c3ccccc3n2)cc1	inactive
CC(=O)NCCNc1ncncc1-c1ccccc1C(F)(F)F	inactive
COCCNc1nc(-c2ccccc2C)nc2ccccc12	inactive
O=C(c1ccco1)N1CCC[C@@]2(CCN(C(c3ccccc3)c3ccccc3)C2)C1	inactive
COc1ccc(C(=O)N2CCC[C@@]3(CCN(C(=O)NC(C)C)C3)C2)cc1	inactive
Cc1cccc(CNc2ncnc3ccc(-c4c(C)noc4C)cc23)c1	inactive
COc1ccc2[nH]cc(CCNc3ccnc(-c4cccc(NS(C)(=O)=O)c4)n3)c2c1	inactive
COc1ccc(CNc2cc(-c3ccccc3CN(C)C)ncn2)c(OC)c1	inactive

Target: Cytochrome P450 2D6 (Homo sapiens) (UniProt P10635)
Sequence (P10635 whole entry, looked up): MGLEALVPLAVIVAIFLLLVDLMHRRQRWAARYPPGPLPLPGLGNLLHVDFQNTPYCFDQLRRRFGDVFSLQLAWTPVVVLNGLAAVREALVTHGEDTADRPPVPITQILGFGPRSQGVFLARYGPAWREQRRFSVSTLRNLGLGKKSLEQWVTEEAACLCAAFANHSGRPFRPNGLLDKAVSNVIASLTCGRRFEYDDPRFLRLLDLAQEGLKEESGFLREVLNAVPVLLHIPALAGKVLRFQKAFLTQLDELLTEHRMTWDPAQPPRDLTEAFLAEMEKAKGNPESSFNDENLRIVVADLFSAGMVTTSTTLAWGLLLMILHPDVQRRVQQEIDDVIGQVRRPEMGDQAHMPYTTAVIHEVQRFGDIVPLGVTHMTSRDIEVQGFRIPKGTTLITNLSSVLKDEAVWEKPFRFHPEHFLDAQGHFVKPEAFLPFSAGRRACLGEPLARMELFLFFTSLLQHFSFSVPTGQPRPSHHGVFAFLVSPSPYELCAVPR
Test: qHTS Assay for Inhibitors and Substrates of Cytochrome P450 2D6 (AID 891); note: potency is the fitted concentration of half-maximal effect; nearly all actives have a fitted effect of over 60% in size
Conditions: recombinant CYP2D6, luciferin-ME EGE luminescence; series mostly up to 57.1 µM
In short: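 Luminescent read-out of luciferin formed by 5 nM human CYP2D6 demethylating 30 uM Luciferin-ME EGE (Km level) over 60 min at room temperature after NADPH regeneration addition. Data normalized to full inhibition by 1.43 uM quinidine.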

SMILES	Potency
Cc1cnc(CNc2ncnc3ccc(-c4ccccc4CN(C)C)cc23)cn1	2.51 µM (active)
Cn1cccc1C(=O)N1CCC2(CCCN(Cc3ccncc3)C2)CC1	7.94 µM (active)
CN(C)c1ccc(-c2nc(N(C)C)c3ccccc3n2)cc1	7.94 µM (active)
O=C(c1ccco1)N1CCC[C@@]2(CCN(C(c3ccccc3)c3ccccc3)C2)C1	3.16 µM (active)

Target: Cytochrome P450 2C19 (Homo sapiens) (UniProt P33261)
Sequence (P33261 whole entry, looked up): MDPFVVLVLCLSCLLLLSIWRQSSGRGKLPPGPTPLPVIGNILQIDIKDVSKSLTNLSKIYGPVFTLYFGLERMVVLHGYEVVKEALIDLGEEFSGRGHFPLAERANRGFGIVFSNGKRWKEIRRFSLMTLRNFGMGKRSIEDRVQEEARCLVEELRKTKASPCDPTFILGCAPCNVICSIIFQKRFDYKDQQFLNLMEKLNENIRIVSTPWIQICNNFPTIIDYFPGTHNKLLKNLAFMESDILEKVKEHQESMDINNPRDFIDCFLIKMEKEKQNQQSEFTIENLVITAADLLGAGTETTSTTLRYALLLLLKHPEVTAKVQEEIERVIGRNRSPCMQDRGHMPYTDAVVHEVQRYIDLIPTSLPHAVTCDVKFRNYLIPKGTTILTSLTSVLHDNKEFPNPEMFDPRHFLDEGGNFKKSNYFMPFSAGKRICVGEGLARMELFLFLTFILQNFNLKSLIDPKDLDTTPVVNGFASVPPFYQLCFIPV
Test: qHTS Assay for Inhibitors and Substrates of Cytochrome P450 2C19 (AID 899); note: nearly all actives have a fitted effect of over 60% in size; note: potency is the fitted concentration of half-maximal effect
Conditions: recombinant CYP2C19, luciferin-H EGE luminescence; series mostly up to 57.1 µM
In short: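 Human CYP2C19 (5nM) with Luciferin-H EGE at 10uM (its KM) in 50mM KPO4 was preincubated with compound for 10 min at 37C. NADPH regeneration started a 60 min 37C reaction. Luciferin was read by luminescence, normalized to 57uM ketoconazole.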

SMILES	Potency
O=C(c1ccncc1)N1CCC2(CCN(Cc3ccccc3)CC2)CC1	inactive
FC(F)(F)c1ccccc1-c1nccc(NCc2ccccc2)n1	6.31 µM (active)
Cc1cccc(CNc2ncnc3ccc(-c4c(C)noc4C)cc23)c1	5.01 µM (active)

Test system: not listed separately
Test: Confirmation and Secondary Assay for Modulators of Hemoglobin Beta Chain Splicing at IVS2 654 locus (AID 910);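 note: per-well total GFP intensity by laser scanning cytometry after 2-day treatment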
Conditions: HeLa EGFP-654 splicing reporter, GFP fluorescence, 48 h; series mostly up to 38.3 µM
In short: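 HeLa cells stably carrying EGFP interrupted by mutant beta-globin IVS2-654 intron (CMV-driven) were treated with compound for 2 days at 37C; corrected splicing was scored as total peak GFP intensity per well (488 nm excitation, 500-520 nm emission).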

SMILES	Potency
Cc1noc(C)c1-c1nc(N2CCOCC2)c2ccccc2n1	inactive
CNc1nc(-c2ccccc2C(F)(F)F)nc2ccccc12	inactive
Cc1cnc(CNc2ncnc3ccc(-c4ccccc4CN(C)C)cc23)cn1	inactive
CS(=O)(=O)Nc1cccc(-c2nc(NCCN3CCOCC3)c3ccccc3n2)c1	inactive
CNc1ncnc2ccc(-c3cccc(NS(C)(=O)=O)c3)cc12	inactive
FC(F)(F)c1ccccc1-c1nccc(NCc2ccccc2)n1	inactive
Cc1cnc(CNc2nc(-c3ccc(N(C)C)cc3)nc3ccccc23)cn1	inactive
CN(C)c1ccc(-c2nc(N(C)C)c3ccccc3n2)cc1	inactive
CC(=O)NCCNc1ncncc1-c1ccccc1C(F)(F)F	inactive
Cc1cnc(CNc2cc(-c3ccoc3)ncn2)cn1	inactive
COCCNc1nc(-c2ccccc2C)nc2ccccc12	inactive
COc1ccc2[nH]cc(CCNc3ccnc(-c4cccc(NS(C)(=O)=O)c4)n3)c2c1	inactive
COc1ccc(CNc2cc(-c3ccccc3CN(C)C)ncn2)c(OC)c1	inactive

Test system: not listed separately
Test: Confirmation and Secondary Assay for Modulators of Hemoglobin Beta Chain Splicing at IVS2 705 locus (AID 930);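 note: HeLa cells stably expressing the EGFP-705 splicing reporter; GFP fluorescence per well restored by corrected splicing of the IVS2-705 intron in EGFP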
Conditions: HeLa EGFP-705 splicing reporter, GFP fluorescence, 48 h; series mostly up to 38.3 µM
In short: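 HeLa IVS2-705 EGFP reporter cells, 500/well, compound 2 d at 37C; correct splicing yields fluorescent EGFP. Control: 500 nM antisense PNA. Read-out: total peak GFP intensity.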

SMILES	outcome
Cc1noc(C)c1-c1nc(N2CCOCC2)c2ccccc2n1	inactive
CNc1nc(-c2ccccc2C(F)(F)F)nc2ccccc12	inactive
Cc1cnc(CNc2ncnc3ccc(-c4ccccc4CN(C)C)cc23)cn1	inactive
CS(=O)(=O)Nc1cccc(-c2nc(NCCN3CCOCC3)c3ccccc3n2)c1	inactive
CNc1ncnc2ccc(-c3cccc(NS(C)(=O)=O)c3)cc12	inactive
CC(=O)NCCNc1nc(-c2ccc(N(C)C)cc2)nc2ccccc12	inactive
FC(F)(F)c1ccccc1-c1nccc(NCc2ccccc2)n1	inactive
Cc1cnc(CNc2nc(-c3ccc(N(C)C)cc3)nc3ccccc23)cn1	inactive
CC(=O)NCCNc1ncncc1-c1ccccc1C(F)(F)F	inactive
Cc1cnc(CNc2cc(-c3ccoc3)ncn2)cn1	inactive
COCCNc1nc(-c2ccccc2C)nc2ccccc12	inactive
Cc1cccc(CNc2ncnc3ccc(-c4c(C)noc4C)cc23)c1	inactive
COc1ccc2[nH]cc(CCNc3ccnc(-c4cccc(NS(C)(=O)=O)c4)n3)c2c1	inactive
COc1ccc(CNc2cc(-c3ccccc3CN(C)C)ncn2)c(OC)c1	inactive
COc1ccc(CNc2nc(-c3ccoc3)nc3ccccc23)c(OC)c1	inactive
